Screening data: PubChem, National Center for Advancing Translational Sciences (NCATS)
Rows were chosen to be rich in hits. Some 1.2% of all compounds tested hit in one or more screens of this group.
TRPV1 agonist – human TRPV1 agonism; Q8NER1; TRPV1-expressing cells, Fluo-8 calcium influx, agonist mode; AID 540275; activation, % at 8.33 µM; 320,000 tested, 0.19% active; in the data active = activation above about 80%; inconclusive = between about 30% and that limit; note: 0% is about no effect
Target sequence (Q8NER1 whole entry, looked up): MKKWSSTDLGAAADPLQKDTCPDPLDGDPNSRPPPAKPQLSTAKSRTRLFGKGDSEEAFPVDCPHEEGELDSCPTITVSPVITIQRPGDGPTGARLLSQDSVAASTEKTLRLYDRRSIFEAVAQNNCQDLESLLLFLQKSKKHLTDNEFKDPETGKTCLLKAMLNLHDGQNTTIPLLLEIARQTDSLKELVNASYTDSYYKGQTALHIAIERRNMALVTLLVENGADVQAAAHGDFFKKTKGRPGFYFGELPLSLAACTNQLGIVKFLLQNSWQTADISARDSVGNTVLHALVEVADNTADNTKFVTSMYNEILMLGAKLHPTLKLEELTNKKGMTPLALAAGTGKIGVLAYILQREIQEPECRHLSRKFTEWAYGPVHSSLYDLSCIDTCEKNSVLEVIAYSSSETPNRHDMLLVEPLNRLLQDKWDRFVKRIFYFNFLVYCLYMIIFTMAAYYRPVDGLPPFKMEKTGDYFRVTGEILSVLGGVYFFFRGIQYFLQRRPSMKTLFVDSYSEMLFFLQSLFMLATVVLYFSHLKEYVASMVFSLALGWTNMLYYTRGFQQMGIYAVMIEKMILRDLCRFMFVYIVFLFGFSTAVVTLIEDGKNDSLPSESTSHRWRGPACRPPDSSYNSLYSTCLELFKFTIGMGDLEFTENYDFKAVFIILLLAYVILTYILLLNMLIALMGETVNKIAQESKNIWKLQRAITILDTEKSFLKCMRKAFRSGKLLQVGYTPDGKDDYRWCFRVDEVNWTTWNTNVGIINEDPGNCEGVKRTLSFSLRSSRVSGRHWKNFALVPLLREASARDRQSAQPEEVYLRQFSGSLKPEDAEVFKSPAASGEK
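TRPV1-expressing cells were cultured overnight at 35.5C and loaded with Fluo-8 calcium dye for 40 to 90 min at room temperature. After a 10 s baseline, compound was added and calcium influx was read kinetically for 3 min (ex 480/em 520 nm).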
TRPV1 PAM – potentiators of human vanilloid receptor 1 (TRPV1); Q8NER1; TRPV1-expressing cells, Fluo-8 calcium influx, capsaicin EC20 potentiation; potentiation, % at 8.33 µM; 320,000 tested, 0.02% active; AID 540277; in the data active = potentiation above about 80%; inconclusive = between about 30% and that limit; note: 0% is about no effect
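TRPV1-expressing cells were cultured overnight at 35.5C and loaded with Fluo-8 calcium dye for 40 to 90 min at room temperature. After a 10 s baseline, compound was added and calcium influx was read kinetically for 3 min (ex 480/em 520 nm).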
KCNH2 WT inh – blocks the wildtype human KCNH2 potassium channel. Q12809. U2OS, BacMam KCNH2, thallium flux FluxOr; stronger effect = lower value. activity change, % at 1.84 µM. 340,000 tested, 0.37% active. AID 720551;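 active = maximum activity change below -70%; inconclusive = maximum activity change between -70% and -50%; inactive = maximum activity change above -50%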; note: % is set by controls: 0 for no effect and ±100 for the full control effect
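U2OS cells transduced with wild-type KCNH2 virus are loaded with FluxOr dye for 45 min, and thallium flux is measured in kinetic reads before and after stimulation buffer. Rate constants are normalized to DMSO controls.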
KCNH2 3.1 inh – inhibitors of human KCNH2 3.1 potassium channel isoform. U2OS KCNH2 3.1, thallium flux FluxOr; stronger effect = lower value. activity change, % (tested at about 1.8 µM). 340,000 tested, 0.95% active. AID 720553;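 active = maximum activity change below -70%; inconclusive = maximum activity change from -70% to -50%; inactive = maximum activity change above -50%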;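 note: thallium influx rate constant from kinetic fluorescence after stimulation buffer; % is set by controls: 0 for no effect and ±100 for the full control effect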
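Channel expression came from 3.1 mutant virus (1.77 x 10^8 /mL) applied to suspended U2OS cells for 4 h. Flux was tracked with FluxOr dye plus Red40 quencher, and kinetic rate constants normalized to controls.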
* hit, by the source's call; ? = inconclusive; · = no result shown.

SMILES	TRPV1 agonist	TRPV1 PAM	KCNH2 WT inh	KCNH2 3.1 inh
COc1ccc(Cl)cc1C(=O)Nc1ccccc1N1CCN(C(=O)C(C)C)CC1	4	7	-90*	-10
CCCOc1ccccc1OCC(=O)Nc1cccc(S(=O)(=O)NC2=NCCC2)c1	2	-3	-10	7
COC(=O)c1sccc1NC(=O)c1ccc(OC)cc1OC	-1	-7	-246*	-176*
CCCCOc1ccc(C(=O)Nc2ccncc2)cc1	93*	-7	8	-3
CC(C)CCN1C(Nc2ccccc2)=NC[C@@H]1Cc1ccccc1	4	10	5	0
Cc1cccc(CCNS(=O)(=O)c2ccc(S(=O)(=O)N3CCC(C)CC3)cc2)c1	·	·	-6	-79*
COc1ccc(CCNC(=O)c2csc3c2CCCC3)cc1	7	-1	-3	11
Cc1c(NC2=NC(C)(C)Cc3ccccc32)c(=O)n(-c2ccccc2)n1C	1	-6	13	-18
Cc1cccc(-c2cc3nc4c(c(NCc5ccco5)n3n2)CCCC4)c1	?	-31	?	-83*
CCC(C)c1ccccc1NC(=O)CN(C)CCOc1ccc(Cl)cc1 (stereo unspecified)	?	7	1	-9
COC(=O)c1ccc(OCCCCN2CC(C)OC(C)C2)cc1 (stereo unspecified)	7	10	-3	-11
O=C(NNC(=O)c1ccccc1O)c1cccc(Br)c1	1	7	3	-81*
Cc1ccc(C)c(N2CCN(C(=S)Nc3ccc4nc(N5CCN(C)CC5)cc(C)c4c3)CC2)c1	-1	13	-115*	-90*
CCCCc1ccc(NC(=O)C(=O)NCCN2CCN(C(=O)c3ccc([N+](=O)[O-])cc3)CC2)cc1	-6	4	?	-101*
COc1cc(/C=N/NC(=O)C2CCN(CC(O)COCc3ccccc3)CC2)ccc1O (stereo unspecified)	1	-4	-128*	-99*
CCOc1ccccc1NC(=O)c1nnn(CC(=O)Nc2ccc3c(c2)OCO3)c1N	26	7	-13	3
N=c1c(C(=O)NC2CCCC2)cc2c(=O)n3ccccc3nc2n1Cc1ccccc1	?	-9	-6	-77*
O=C(NCCCn1ccnc1)Nc1ccc2c(c1)OCO2	1	6	-112*	4
COc1ccc(CCn2c(=N)c(C(=O)NC3CCCCC3)cc3c(=O)n4ccccc4nc32)cc1	?	-6	?	-87*
c1ccc(C[C@H]2CN=C(Nc3ccccc3)N2CCC2CCCC2)cc1	-1	10	18	-94*
O=C1c2cccc3cccc(c23)C(=O)N1CCO	·	·	1	-21
N#Cc1ccccc1S(=O)(=O)N1CCN(C(=O)CN(Cc2ccco2)Cc2cccs2)CC1	·	·	-2	-7
CC(C)Cn1c(N2CCN(CC(=O)Nc3ccc(Cl)cc3)CC2)nc2ccccc21	0	8	-16	-74*
COc1ccc(NC2c3ncccc3C(=O)N2Cc2cccs2)cc1 (stereo unspecified)	?	-31	-12	-10
CCN(CC)C1=N/C(=C\c2ccco2)C(=O)N1c1ccccc1	-3	-3	-82*	2
SMILES	TRPV1 agonist	TRPV1 PAM	KCNH2 WT inh	KCNH2 3.1 inh
COc1ccccc1C1CCN(Cc2ccccc2)CC1	4	8	19	0
CN(CC(=O)Nc1ccc(S(N)(=O)=O)cc1)C1CCCCC1	1	5	8	-4
Cc1ccc(NC(=O)CSCC(=O)N2CCN(c3cccc(C(F)(F)F)c3)CC2)cc1	0	16	-6	-1
CCN(Cc1ccc(O)cc1)CC1CCCN(CCc2cccc(F)c2)C1 (stereo unspecified)	3	-1	50	2
COc1ccccc1C1c2[nH]c3ccccc3c2C[C@H]2C(=O)N(C3CCN(Cc4ccccc4)CC3)CC(=O)N12 (stereo partly specified)	-4	24	-106*	-37
C/C(=N/NC(=O)c1nnn(-c2nonc2N)c1CSc1ccc(C)cc1)c1ccncc1	·	·	-2	4
Cc1cc(=O)[nH]c(SCC(=O)NCC2CCCO2)n1 (stereo unspecified)	-1	5	-235*	-20
CC(N=Cc1cc([N+](=O)[O-])ccc1O)c1ccccc1 (stereo unspecified)	0	7	-170*	1
